Bioassay records as filed in PubChem BioAssay.
Pf growth 96h = inhibits malaria parasite growth, 96 h; Potency, µM (series often up to 28.7 µM), for the others: at the top dose activity change, negative = inhibition, usual class: inhibitors; hit rate 6.9% among 320,000; AID 504834; P. falciparum luciferase reporter growth, 96 h; further: potency means the concentration at half of the fitted maximal effect; on the % scale 0 is the no-effect control and ±100 the full control effect
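Cell-based qHTS: luciferase-tagged P. falciparum in erythrocytes (2% hematocrit, 0.05% parasitemia final) incubated with compounds for 96 hours, 37 C, 5% CO2; luciferase detection reagent then added and luminescence measured.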
Pf growth 48h = P. falciparum growth inhibition at 48 hours (one generation) | hit rate 5.9% among 310,000 | Potency, µM (doses to about 28.7 µM), for inactives: at the highest dose activity change, negative = inhibition, hits mostly inhibitors | P. falciparum luciferase growth in erythrocytes, 48 h; further: potency means the concentration at half of the fitted maximal effect; on the % scale 0 is the no-effect control and ±100 the full control effect
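A one-generation exposure of luciferase-tagged malaria parasites in RPMI 1640/Albumax erythrocyte culture, 37 C and 5% CO2. Inhibition is inferred from decreased luminescence after adding detection reagent.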
Sm TGR inh = blocks Schistosoma mansoni thioredoxin glutathione reductase; purified TGR, DTNB reduction, TNB absorbance 405 nm; Potency, µM (titrated, usually from 114 µM), for inactives: at the highest dose activity change, negative = inhibition, actives largely listed as inhibitors; hit rate 3% among 360,000; AID 485364; further: potency means the concentration at half of the fitted maximal effect; on the % scale 0 is the no-effect control and ±100 the full control effect; nearly all actives have a fitted effect of over 60% in size
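TGR 20 nM + NADPH 100 uM (dispensed conc.), cpd preinc 15 min RT; start with NADPH (500 uM addition) then DTNB (15 mM addition). Kinetic TNB absorbance, 405 nm filter. Four-parameter Hill fit across titration.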
SARS PLpro yeast = inhibitors of SARS-CoV papain-like protease in yeast; S. cerevisiae expressing SARS-CoV PLpro, growth rescue; Potency, µM (titrated, usually from 32.9 µM), for the others: at the top dose activity, positive = growth rescue, usual class: activators; hit rate 0.19% among 330,000; AID 485353; calls by dose curve; further: potency means the concentration at half of the fitted maximal effect; 0% is about no effect; nearly all actives have a fitted effect of over 55% in size
HCMV antiviral = human cytomegalovirus inhibition; AID 1259415; activity change, negative = inhibition, % at 57.5 µM; hit rate 4.5% among 410,000; HFF cells, HCMV-luciferase reporter, 72 h; hits give low values; in the data active means activity change below about -60%; inconclusive means no clear call, values can overlap the other calls; inactive means above about -39%; further: on the % scale 0 is the no-effect control and ±100 the full control effect
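Two compound doses tested in HFFs infected with HCMV-luciferase, MOI 1 PFU/cell, 72 h at 37C. Lysate luminescence read with OneGlo; data normalized against buffer-only and 10uM Salinomycin inhibitor controls.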
HCV inh = HCV inhibition | AID 651820 | Huh7.5.1 HCVcc-Cre infection, luciferase reporter, 44 h | hit rate 3.4% among 340,000 | Potency, µM (highest dose often 41.8 µM), for inactives: top-dose activity change, negative = inhibition, usual class: inhibitors; further: potency means the concentration at half of the fitted maximal effect; on the % scale 0 is the no-effect control and ±100 the full control effect
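Cells (1,000/well) were plated 4 h before compound, then infected with HCVcc-Cre virus (~0.5 moi). After 44 h further culture, infection was read as luciferase luminescence following a 15 min substrate incubation at room temperature.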
* marks the source's active call; other numbers are inactive results; ? = inconclusive; · = not tested or not shown; ! = not confirmed by another sample; [ ] = dose if it differs, or a comment. The list is not random: actives were taken first. Their share in the collection is about 15%. Unless noted, the call rests on the fitted dose curve; in most records, active means well fitted curve in the direction sought with a large enough effect; inconclusive means small, poorly fitted or top-dose-only effect, or another doubt; inactive means no such curve, though single readings can be large; an effect the other way counts as inactive or inconclusive.

SMILES	Pf growth 96h	Pf growth 48h	Sm TGR inh	SARS PLpro yeast	HCMV antiviral	HCV inh
COCCCN1CCN(C2Cc3ccccc3Sc3ccc(Cl)cc32)CC1 (stereo not given)	?	?	-2%	-20%	-2	-15%
CCN(CC)C(=O)CSc1nc2c(c(-c3cccnc3)c1C#N)CCCC2	7%	-17%	4%	0%	?	-16%
CCC(C)Sc1cc(-c2nc3ccccn3c2NC2CCCCC2)ccc1OC (stereo not given)	?	4.1µM*	7%	-14%	-88*!	?
CCOc1cc2c(cc1OCC)-n1cccc1C(c1ccc(OC)cc1)NC2 (stereo not given)	?	?	-12%	1%	-9	-29%
COc1ccc2nccc(/C=C/c3ccnc4ccc(OC)cc34)c2c1	3.7µM*	3.3µM*	-3%	0%	-21	?
Cn1c(O)c(N=NC(N)=S)c2ccccc21	12µM*	?	·	·	·	·
CC(=O)O[C@H]1C(=O)[C@@]2(C)C([C@H](OC(=O)c3ccccc3)[C@]3(O)C[C@H](O)C(C)=C1C3(C)C)[C@]1(OC(C)=O)CO[C@@H]1C[C@H]2O (stereo not given in full)	4%	43%	-15%	0%	17	?
CCOC(=O)c1nc(Nc2ccc(C(=O)OCC(C)C)cc2)c2ccccc2n1	·	·	4%	·	-13	·
COc1ccccc1CCNS(=O)(=O)CCNC(=O)c1ccc2c(c1)OCO2	-3%	8%	1%	-1%	-3	6%
COc1cc(CN(C(C)=O)c2ccccc2C(=O)O)ccc1[N+](=O)[O-]	·	·	·	·	-63*	28%
CCCCCCc1cc2cc(C(=O)Nc3ccccc3)c(=O)oc2cc1O	?	?	-7%	6%	-100*	4.5µM*
CC(=O)C(Cc1ccc(Cl)nc1)(Cc1ccc(Cl)nc1)C(C)=O	-1%	-5%	0%	1%	43	7%
Cc1cc(C)c(NC(=O)c2cccc3c2C(=O)N(C2CCCCC2)C3)c(C)c1	44%	0%	-8%	-2%	·	?
Cc1oc(/C=N/NC(=O)CN(c2ccccc2Cl)S(C)(=O)=O)cc1Br	19%	13%	?	-18%	11	24%
CC(C)(C)C1CCC(=NNC(=O)c2ccco2)CC1 (stereo not given)	?	37%	-4%	-2%	56	3%
CC(C)(C)NC(=O)Cn1cc(S(=O)(=O)Cc2ccccc2Cl)c2ccccc21	·	·	8%	·	0	·
Cc1cc(OC(=O)c2cccs2)c2c3c(c(=O)oc2c1)CCCC3	54%	5.9µM*	-1%	-20%	?	?
CCCCc1nnc(NC(=O)c2ccccc2OCc2c(C)noc2C)s1	0.93µM*	9.3µM*	-3%	14%	31	1%
O=C(Nc1cccc2ccccc12)c1ccc([N+](=O)[O-])o1	5.2µM*	?	?	-31%	?	?
COc1ccc(NC(=S)NC(NC(=O)C(C)C)C(Cl)(Cl)Cl)c([N+](=O)[O-])c1 (stereo not given)	50%	2.6µM*	-9%	-5%	-8	-12%
CN(C)[C@@H]1C(=O)C(C(N)=O)=C(O)[C@]2(O)C(=O)C3=C(O)c4c(O)ccc(Cl)c4[C@H](O)[C@H]3C[C@@H]12	3.4µM*	6.7µM*	·	·	·	·
C=CCN1C(=O)C(O)(CC(=O)c2ccco2)c2cc(Br)ccc21 (stereo not given)	26%	-1%	-10%	2%	-82*	1%
c1ccc(C2CC3CC(c4ccco4)N2O3)cc1 (stereo not given)	-17%	?	35µM*	5%	65	7%
Cc1ccc(Cn2c(C)c(C(=O)NCc3cccs3)sc2=O)cc1	·	·	·	·	17	·
CN(C)S(=O)(=O)c1cccc(-c2nnc(-c3ccccc3)o2)c1	?	·	15%	3%	-105*	-1%
SMILES	Pf growth 96h	Pf growth 48h	Sm TGR inh	SARS PLpro yeast	HCMV antiviral	HCV inh
COC(=O)c1ccc(Cn2nnc3c(=O)[nH]c(C4CCCN(S(=O)(=O)c5ccccc5)C4)nc32)cc1 (stereo not given)	1%	?	-9%	-4%	100	6%
O=[N+]([O-])c1ncccc1OCc1ccc(Cl)c(Cl)c1	18%	26%	2%	6%	-8	-17%
CCOc1ccc(-n2c(SCc3cc(=O)oc4cc(C)ccc34)nnc2-c2cccnc2)cc1	?	?	-1%	-5%	-65*	?
Cn1c(NC(=O)C[n+]2cc(-c3ccc(Cl)c(Cl)c3)n3c2CCC3)cc(=O)n(C)c1=O	0.83µM*	1.3µM*	-4%	9%	-32	8%
O=C(O)c1cc(-c2ccc(O)cc2)on1	?	8%	18%	0%	-24	-4%
Clc1ccc2c(c1)C(N1CCNCC1)Cc1ccccc1S2 (stereo not given)	13µM*	10µM*	-26%	-21%	·	?
Cc1ccc(S(=O)(=O)N2[C@@H](CO)CO[C@H]2CC(=O)c2ccc(F)cc2)cc1	·	·	·	·	-16	·
COC(=O)c1sccc1NC(=S)N1CCCC(C)C1 (stereo not given)	?	12µM*	2%	-14%	2	-10%
CCN(CC)c1ncnc2scc(C3COc4ccccc4O3)c12 (stereo not given)	-19%	8.3µM*	-1%	-63%	?	11µM*
CCOC(=O)c1sc(N2C(=O)C(O)=C(C(=O)c3ccco3)C2c2ccc(C)o2)nc1C (stereo not given)	?	-6%	7.9µM*	-2%	-22	10%
COCCn1c(SC(C)C(=O)Nc2ccc3c(c2)OCCO3)nc2ccccc2c1=O (stereo not given)	13µM*	?	0%	6%	-5	-27%
Oc1ccccc1C=NN=C1c2ccccc2-c2ccccc21	·	·	·	·	45	8.9µM*
CC(C)C1CC(O)(C2(O)CCCCC2)ON1 (stereo not given)	?	6%	-8%	1%	60	17%
CN(C)CCCN1C(=O)c2cccc3c([N+](=O)[O-])ccc(c23)C1=O	-17%	-4%	28µM*	-22%	-25	?
CCc1cccc(C)c1NC(=O)C1CCN(S(=O)(=O)Cc2ccccc2)CC1	·	·	0%	·	14	·
COc1cc(OC)cc(-c2sc3ccc(OC)cc3c2C#CC2(N)CCCCC2)c1	·	·	·	-1%	-5	-24%
COc1ccc(C(=O)N2CCN(C(=O)c3ccc(-c4ccccc4)cc3)CC2)cc1OC	0%	?	-3%	0%	-22	?
